The structures appear in SMILES notation. Where “and” joins values, the source holds several entries; their conditions need not be identical. Equal values may be shown once. About 1,300 (0.34%) of roughly 380,000 compounds were called active.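 The calls were made as follows: active = drop in luminescence signal, shown as inhibition above about 50% in the replicate tests (limit read from the data, passing the limit was not always enough); inconclusive = probably only some replicates passing the limit; inactive = the rest.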 Many of the other results were omitted from the sample, so actives are more common in it than they were. The source holds several records for some structures; these can differ, active in one and inactive in another.

For this assay, the system named is Drosophila bursicon receptor LGR2 (rickets). Nature of the assay: LGR2 cAMP reporter signal reduction – cell-based, HEK293, CRE-luciferase reporter, bursicon stimulation, primary screen (AID 720647).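 Also: agonist challenge used bursicon conditioned medium at about half maximal strength.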 The following applies: bursicon-stimulated, 4 h, at 9.99 µM, stronger effect = higher value.
On to `COc1ccc2c3c([nH]c2c1)[C@@H](CO)N(C(=O)Nc1ccc(F)cc1)CC31CN(S(C)(=O)=O)C1`, for which the inhibition was -10.4% (inactive). The value for `N#C[C@@H]1[C@@H](c2ccc(C#Cc3cccc(F)c3)cc2)[C@H](CO)N1C(=O)C1CCOCC1` was -34.2% (inactive); that for `Cc1ccc(-c2cn3cc([N+](=O)[O-])ccc3n2)cc1` was 67.1% (active); that for `Cc1nc(NC(=O)c2ccc3c(c2)OCCO3)ccc1Br` was -47% (inactive). Take `COc1ccc2c3c(n(C)c2c1)[C@@H](CO)N(CC1CC1)CC31CN(C(=O)Nc2c(C)noc2C)C1`: the inhibition was -9.38% (inactive). The value for `COC(=O)c1cc(NC2c3ccccc3C(=O)N2c2ccc(Cl)cn2)cc(C(=O)OC)c1` (stereo not drawn) was -4.93% (inactive); that for `Cc1ccc(S(=O)(=O)NCC[C@@H]2CC[C@@H](NC(=O)CCN3CCCCC3)[C@@H](CO)O2)cc1` was 3.54% (inactive); that for `CN(C)C(=O)c1cccc(-c2cnc3sc(NCc4ccc5c(c4)OCO5)nn23)c1` was 51.6% (active).

In the case of `COc1cccc(C2SCC(=O)N2c2cccc(C)c2)c1OC` (stereo not drawn), the inhibition was 7.83% (inactive). The value for `O=C(NCc1ccc2c(c1)OCO2)c1sccc1Br` was -10.3% (inactive). For `C[C@@H]1CN([C@@H](C)CO)S(=O)(=O)c2ccc(C#CCN(C)C)cc2O[C@H]1CN(C)C(=O)C1CC1`, the inhibition is 6.68% (inactive).

Turning to `Cc1ccc(NC(=O)C2CCCN2C(=O)OCc2ccccc2)cc1C` (stereo not drawn), the inhibition was 1.81% (inactive). As for `C[C@H](NC(=O)C[C@@H]1CC[C@@H]2[C@H](COC[C@@H](O)CN2Cc2cc(F)ccc2F)O1)c1ccccc1`, the figure is 4.84% (inactive); as for `COc1ccc2c3c(n(C)c2c1)[C@@H](CO)N(C(=O)c1ccccn1)CC31CN(C)C1`, 2.95% (inactive); as for `CCC(=O)Nc1ccc2c(c1)OC[C@H](C)N(CC1CCCCC1)C[C@@H](C)[C@H](OC)CN(C)C2=O`, 4.64% (inactive). On to `CCCCCCCCn1c2c(c(=N)c3c1CCC3)CCCC2`, for which the inhibition was 52.6% (active). As for `COc1ccc(S(=O)(=O)N[C@H]2C=C[C@@H](CC(=O)O)O[C@@H]2CO)cc1`, the inhibition was 14.6% (inactive).

With `N#C[C@@H]1[C@H](c2ccc(C#Cc3cccc(F)c3)cc2)[C@@H](CO)N1C(=O)C1CCCC1`, the inhibition was 82.4% (active). With `COc1ccc(NC(=O)Nc2ccc3c(c2)[C@@H]2C[C@@H](CC(=O)NCc4ccncc4)O[C@@H](CO)[C@@H]2O3)cc1`, the inhibition is 6.93% (inactive).

On to `Cn1cnc(S(=O)(=O)N2C[C@@H]3N[C@H](C2)C3c2ccc(-c3ccccc3F)cc2)c1` (stereo partly drawn), for which the inhibition was 53% (active) and -30.1% (inactive).

Take `C[C@H]1CN([C@@H](C)CO)C(=O)c2cccc(NS(=O)(=O)c3ccccc3)c2O[C@@H]1CN(C)S(=O)(=O)c1cn(C)cn1`: the inhibition is 6.37% (inactive). Consider `CC(C)CC#Cc1ccc([C@H]2[C@H]3CN(C(=O)CN4CCOCC4)CC(=O)N3[C@H]2CO)cc1`, for which the inhibition was -1.92% (inactive). With `C[C@H]1CN([C@@H](C)CO)C(=O)c2cc(NC(=O)Cn3cnnn3)ccc2O[C@H]1CN(C)C(=O)NC1CCCCC1`, the inhibition is -0.859% (inactive). As to `COc1ccc(CC(=O)NCc2nnc(SCC(=O)Nc3ncc(C)s3)n2C)cc1`, the inhibition is 8.94% (inactive). As for `O=S1(=O)CCC(NC(=S)SCc2ccccc2Br)C1` (stereo not drawn), the figure is 69.2% (active); as for `CCn1cc(/C=C(\NC(=O)c2ccc(C)cc2)C(=O)NCCN2CCOCC2)c2ccccc21`, -9.89% (inactive). With `O=[N+]([O-])c1ccc(NS(=O)(=O)c2ccccc2)c(Cl)c1`, the inhibition was -13% (inactive). The value for `C[C@H]1CN([C@@H](C)CO)S(=O)(=O)c2ccc(C#Cc3cccc(F)c3)cc2O[C@@H]1CN(C)S(=O)(=O)c1cn(C)cn1` was 16.7% (inactive). The value for `COc1cccc(CNC(=O)C[C@@H]2CC[C@@H]3[C@H](COc4ccc(NC(C)=O)cc4C(=O)N3C)O2)c1` was 18.5% (inactive); that for `CCOc1ccc(NCCC(=O)c2ccc3c(c2)OCO3)cc1` was -15.9% (inactive); that for `C[C@H]1CCCCO[C@H](CN(C)C(=O)Nc2ccccc2)[C@@H](C)CN([C@@H](C)CO)C(=O)c2cc(NC(=O)CCC(F)(F)F)ccc2O1` was 8.75% (inactive). As for `COc1ccc2c3c(n(C)c2c1)[C@H](CO)N(C(=O)CC1CC1)CC31CCN(Cc2nccs2)CC1`, the figure is 4.96% (inactive); as for `C[C@@H]1CN([C@@H](C)CO)C(=O)c2cc(NS(=O)(=O)c3ccccc3)ccc2O[C@H]1CN(C)S(=O)(=O)c1ccc(Cl)cc1`, 13.5% (inactive). As to `COCC(=O)Nc1ccc2c(c1)OC[C@H](C)N(C(=O)c1cnccn1)C[C@@H](C)[C@@H](OC)CN(C)C2=O`, the inhibition is 10.6% (inactive). In the case of `C[C@H]1CN([C@@H](C)CO)C(=O)c2cc(NC(=O)C3CCCCC3)ccc2O[C@H]1CN(C)C(=O)Nc1ccccc1`, the inhibition is 2.55% (inactive). With `O=C(Nc1nc2ccccc2s1)c1ccc2c(c1)OCO2`, the inhibition is 79.6% (active). As for `C[C@H](CO)N1C[C@H](C)[C@@H](CN(C)Cc2ccccc2)OCCCC[C@H](C)Oc2ccc(NC(=O)Cc3ccccc3)cc2C1=O`, the inhibition is 3.25% (inactive). Take `CN1c2ccc(Br)cc2[C@@H]2[C@@H](CCN2C(=O)C2CCCC2)[C@H]1CO`: the inhibition was 1.06% (inactive).

With `CO[C@H]1CN(C)C(=O)c2cc(NC(=O)Nc3ccc4c(c3)OCO4)ccc2OC[C@@H](C)NC[C@@H]1C`, the inhibition was -36.2% (inactive). Regarding `CN1[C@H](C(=O)N2CCc3ccccc3C2)[C@@H](CO)[C@@H]2Cn3c(ccc(-c4cncnc4)c3=O)[C@@H]21`, the inhibition was 1.15% (inactive). Consider `O=C(COC(=O)c1ccccc1)c1ccc2c(c1)OCCO2`, for which the inhibition is 66.7% (active). With `CCCC(=O)N1CC2(CN(C(=O)NC(C)C)C2)c2c([nH]c3cc(OC)ccc23)[C@@H]1CO`, the inhibition was 0.057% (inactive). The value for `C[C@@H]1CN([C@@H](C)CO)S(=O)(=O)c2ccc(Br)cc2O[C@@H]1CN(C)C(=O)C1CCCCC1` was -1.83% (inactive); that for `Cc1ccc2oc(=O)c3cnn(CC(=O)N4CCCCCC4)c3c2c1` was 15.6% (inactive); that for `CCCNC(=O)[C@H]1[C@H](CO)[C@H]2Cn3c(ccc(-c4cccc(F)c4)c3=O)[C@@H]1N2C(=O)CC` was 4.62% (inactive). For `COc1cccc(CNCc2ccc3c(c2)OCO3)c1`, the inhibition was -10.4% (inactive). The value for `COc1ccc(OC)c(CNC(=O)CCc2nc(-c3cccs3)no2)c1` was 2.08% (inactive); that for `CCC(=O)N(C)C[C@@H]1Oc2cc(-c3ccc(C#N)cc3)ccc2S(=O)(=O)N([C@@H](C)CO)C[C@@H]1C` was -4.05% (inactive). As for `CNC[C@@H]1Oc2ccc(NC(=O)Nc3ccc4c(c3)OCO4)cc2C(=O)N([C@H](C)CO)C[C@@H]1C`, the figure is -5.83% (inactive); as for `COc1cccc(/C=N/Nc2cc(C)nc(-c3ccccc3O)n2)c1O`, 90.5% (active); as for `CO[C@@H]1CN(C)C(=O)c2ccc(NC(C)=O)cc2OC[C@@H](C)N(CC2CC2)C[C@H]1C`, -1.72% (inactive). Consider `O=C(Cn1cc(/C=N/NC(=O)c2cccc(C(F)(F)F)c2)c2ccccc21)Nc1ccc(F)cc1`, for which the inhibition was 13.4% (inactive). As for `Cn1cnc(S(=O)(=O)N2C[C@@H]3N[C@H](C2)C3c2ccc(/C=C/c3ccccc3)cc2)c1` (stereo partly drawn), the figure is 7.15% (inactive) and -2.81% (inactive). Regarding `O=C(N[C@H]1CC[C@@H](CCNS(=O)(=O)c2ccc(F)cc2)O[C@@H]1CO)c1ccccn1`, the inhibition is 11.4% (inactive).

For the compound `Cc1csc(OCC(=O)Nc2ccc(C)c(C)c2)n1`, the inhibition is 0.863% (inactive). `O=C(C[C@H]1C=C[C@H](NC(=O)CC2CC2)[C@@H](CO)O1)NCc1ccccc1`: the inhibition is -1.04% (inactive). The value for `O=C(O)c1ccc(N/N=C/c2ccc3ncccc3c2)cc1` was 88.1% (active); that for `CS(=O)(=O)N1[C@@H](C#N)[C@H](c2ccc(C#CC3CCCCC3)cc2)[C@@H]1CO` was -5.08% (inactive).

For the compound `CC12CCC(=O)C=C1CCC1C2C(O)CC2(C)C1CCC2(O)C(O)CO` (stereo not drawn), the inhibition was -20.1% (inactive).

Consider `Nc1nc2c(Br)ccc(Br)c2cc1C(=O)NCCc1ccccc1`, for which the inhibition is -7.19% (inactive).

In the case of `O=S(=O)(Cc1noc(-c2ccc(OC(F)(F)F)cc2)n1)c1ccc(F)cc1`, the inhibition was -18.2% (inactive). As for `CCCC(=O)Nc1ccc2c(c1)C(=O)N(C)C[C@H](OC)[C@H](C)CN(C(=O)c1ccccn1)[C@H](C)CO2`, the figure is 14% (inactive). As to `COc1ccc2c3c([nH]c2c1)[C@H](CO)N(Cc1ccccc1Cl)CC31CN(C(=O)C2CC2)C1`, the inhibition is 6.3% (inactive). As for `CO[C@H](CN(C)C(=O)c1cnccn1)[C@@H](C)CN([C@@H](C)CO)S(=O)(=O)c1ccccc1`, the figure is -6.19% (inactive). The value for `CCS(=O)(=O)N1CC2(C1)CN(S(=O)(=O)c1ccccc1)[C@H](CO)c1c2c2ccc(OC)cc2n1C` was -11.1% (inactive); that for `C/C(=N/OC(=O)c1c(-c2c(F)cccc2Cl)noc1C)c1cnccn1` was 32.3% (inactive). Take `COc1ccc2c(c1)c(=Cc1ccc(N(C)C)cc1)c1cc(-c3ccccc3)[n+](C)n12`: the inhibition was 102% (active). The value for `C[C@@H]1CCCCO[C@H](CN(C)C(=O)NC2CCCCC2)[C@@H](C)CN([C@H](C)CO)C(=O)c2cc(NS(=O)(=O)c3ccc(F)cc3)ccc2O1` was -5.15% (inactive). The value for `O=C(CSC(=S)N1CCOCC1)c1ccccc1` was 69.5% (active). The value for `C[C@@H]1CCCCO[C@H](CN(C)CC2CC2)[C@@H](C)CN([C@H](C)CO)C(=O)c2cc(NC(=O)Cc3ccccc3)ccc2O1` was 2.52% (inactive).

As for `O=C(CCCc1ccccc1)NCc1ccccc1`, the inhibition is -36.7% (inactive). Regarding `CCN1[C@@H]2Cn3c(ccc(-c4cccc(OC)c4)c3=O)[C@H]1[C@@H](C(=O)N(C)C)[C@@H]2CO`, the inhibition is -2.29% (inactive). Consider `CC(C)NC(=O)Nc1ccc2c(c1)CC(=O)N([C@H](C)CO)C[C@@H](C)[C@@H](CN(C)C(=O)Nc1ccc3c(c1)OCO3)O2`, for which the inhibition is -3.26% (inactive).

Source of the values: PubChem BioAssay AID720647 (Broad Institute, 2013).
